Consider 20 molecules from PubChem BioAssay (NCATS).

Several values for one entry are separate records, joined by “and”; a condition that tells them apart may be missing. Equal entries are not always repeated. Records with an inconclusive call do not appear. Activity calls are given as the source filed them. Calls follow the shape of the dose curve; as a rule, active = well fitted curve in the direction sought with a large enough effect; inconclusive = small, poorly fitted or top-dose-only effect, or another doubt; inactive = no such curve, though single readings can be large; an effect the other way counts as inactive or inconclusive.

A short description of experiment [1]: BET inhibitor-based combinations targeting novel dependencies in MECOM-rearranged (r) AML: OCI-AML3 cell line (AID 2202232). Also: nearly all actives have a fitted effect of over 35% in size. As to conditions: Potency: OCI-AML3 viability. The gist of the method: (§1)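 500 cells/well; 11-pt dose curve; 48 h, standard incubator; CellTiter-Glo luminescence after 15 min RT; DMSO/empty-well normalization; AUC plus Z-AUC (mean-centered within each line).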

Experiment [2] in a line: BET inhibitor-based combinations targeting novel dependencies in MECOM-rearranged (r) AML: MV-4-11 cell line (AID 2202233). Also: nearly all actives have a fitted effect of over 45% in size. The gist of the method:
(§2)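 Cells were plated at 500 per well and exposed to each drug across an 11-point dose range for 48 hr at standard incubator conditions. Viability was read by CellTiter-Glo luminescence, and activity was expressed as AUC and per-cell-line Z-transformed AUC.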

The nature of experiment [3]: BET inhibitor-based combinations targeting novel dependencies in MECOM-rearranged (r) AML: HNT-34 cell line (AID 2202234). Also: nearly all actives have a fitted effect of over 35% in size. A digest of the protocol:
as §2

A short description of experiment [4]: BET inhibitor-based combinations targeting novel dependencies in MECOM-rearranged (r) AML: UCSD-AML1 cell line (AID 2202235). Also: nearly all actives have a fitted effect of over 40% in size. The gist of the method: as §2
A short description of experiment [5]: BET inhibitor-based combinations targeting novel dependencies in MECOM-rearranged (r) AML: AML-191 cell line (AID 2202236; also: nearly all actives have a fitted effect of over 35% in size). The gist of the method:
as §1

Experiment [6] is described as follows: BET inhibitor-based combinations targeting novel dependencies in MECOM-rearranged (r) AML: AML-194 cell line (AID 2202237; also: nearly all actives have a fitted effect of over 40% in size). The gist of the method: as §1
Potency is read from the fitted curve at half-maximal effect.

With `CC(C)C[C@H](NC(=O)c1cc2ccccc2s1)C(=O)N1CCN(C(=O)[C@H](CO)NS(=O)(=O)c2ccc(Cl)cc2Cl)CC1`, the results for the Potency in experiment [1], in experiment [2] and in experiment [3] were 18.6 µM (active), 23.5 µM (active) and 26.3 µM (active), respectively. Also, in experiment [4], the Potency result is “inactive”.
For `Cc1ccc2nc(NCCN)c3ncc(C)n3c2c1`, the Potency in experiment [1] is 9.34 µM (active); in experiment [2] it was 4.68 µM (active); in experiment [3], 8.33 µM (active); in experiment [4], 7.42 µM (active); in experiment [5] it was 5.9 µM (active); in experiment [6] it was 8.33 µM (active).
On to `CCNC(=O)Nc1ccc(-c2nc3c(c(N4CCOC[C@@H]4C)n2)CCN(C2COC2)C3)cc1`, for which the Potency in experiment [1] was 1.48 µM (active); in experiment [2], 1.32 µM (active); in experiment [3], 1.05 µM (active).
For Ac-PHSCN-NH2, the Potency result in experiment [1], in experiment [2], in experiment [3], in experiment [4], in experiment [5] and in experiment [6] was “inactive” each time.
With `COc1cc(C(C)C)c2c(c1)S(=O)(=O)N(COc1cc(=O)n3cccc(OCCN4CCCCC4)c3n1)C2=O`, the Potency was 23.5 µM (active) in experiment [1]; 23.5 µM (active) in experiment [2]; 20.9 µM (active) in experiment [3]; 26.3 µM (active) in experiment [4]; 29.5 µM (active) in experiment [5]; 23.5 µM (active) in experiment [6].
`N#Cc1c(N)nc(N)nc1N[C@H](c1nc2c(F)ccc(Cl)c2c(=O)n1-c1cccnc1)C1CC1`: the Potency in experiment [1] was 6.61 µM (active); in experiment [2], 3.32 µM (active); in experiment [3], 16.6 µM (active); in experiment [4] it was 5.9 µM (active).
Consider `COc1cc(-c2cn(C)c(=O)c3cnccc23)c(OC)cc1CN(C)C`, for which the Potency is 1.18 µM (active) in experiment [1] and 4.17 µM (active) in experiment [2]. In addition, the Potency result in experiment [3], in experiment [4], in experiment [5] and in experiment [6] was “inactive” each time.
Consider `CC[C@H](CC[C@@H](C)[C@H]1CC[C@H]2[C@@H]3CC=C4C[C@@H](O)CC[C@]4(C)[C@H]3CC[C@]12C)C(C)C`, for which the Potency entry in experiment [1], in experiment [2], in experiment [3], in experiment [4], in experiment [5] and in experiment [6] was “inactive” throughout.
In the case of `COc1ccc2[nH]c3c(c2c1)CCN[C@]31CS[C@@H]2c3c(OC(C)=O)c(C)c4c(c3[C@H](COC1=O)N1[C@@H]2[C@H]2c3c(cc(C)c(OC)c3O)C[C@@H]([C@@H]1O)N2C)OCO4`, the Potency in experiment [1] was 0.0034 µM (active); in experiment [2], 0.0019 µM (active); in experiment [3], 0.0034 µM (active); in experiment [4] it was 0.0038 µM (active); in experiment [5] it was 0.0048 µM (active); in experiment [6] it was 0.0038 µM (active).
For `Nc1nc2c(c(=O)[nH]1)N1CN(c3ccc(C(=O)N[C@@H](CCC(=O)O)C(=O)O)cc3)CC1CN2` (stereo not given in full), the Potency was 1.66 µM (active) in experiment [1], 1.05 µM (active) in experiment [2], 9.34 µM (active) in experiment [3] and 0.934 µM (active) in experiment [4].
In the case of `Cc1ccc(C)c(OCCCC(C)(C)C(=O)O)c1`, the Potency entry in experiment [1], in experiment [2], in experiment [3], in experiment [4], in experiment [5] and in experiment [6] was “inactive” throughout.
As to `Cc1cc(OCCCc2c3n(c4c(-c5c(C)nn(C)c5C)c(Cl)ccc24)[C@H](C)CN(c2cn(C)c4ccc(C(=O)O)cc24)C3=O)cc(C)c1Cl`, the Potency in experiment [1] is 2.63 µM (active); in experiment [2], 0.468 µM (active); in experiment [3], 2.95 µM (active); in experiment [4] it was 20.9 µM (active); in experiment [5], 20.9 µM (active); in experiment [6] it was 14.8 µM (active).
For `CN(Cc1cnc2nc(N)nc(N)c2n1)c1ccc(C(=O)N[C@@H](CCC(=O)O)C(=O)O)cc1`, the Potency in experiment [1] is 0.0468 µM (active); in experiment [2], 0.105 µM (active).
For the molecule `CC(C)(O)C1CCC(Nc2ccc3ncc(-c4cccc(C(F)(F)F)c4)n3n2)CC1` (stereo not given), the Potency in experiment [1] is 11.8 µM (active); in experiment [2] it was 3.32 µM (active); in experiment [3], 6.61 µM (active); in experiment [4], 6.61 µM (active); in experiment [5], 5.9 µM (active).
With `Cc1c(Cl)cccc1S(=O)(=O)Nc1nc(CCN2CCOCC2=O)cs1`, the Potency in experiment [1] was 0.0742 µM (active). The Potency result in experiment [2] and in experiment [3] was “inactive” each time.
On to `CN1CCN(c2ccc(Nc3ncc4cc(C#N)c(=O)n(C5CCCC5)c4n3)cc2)CC1`, for which the Potency in experiment [1] was 0.105 µM (active); in experiment [2], 0.186 µM (active).
In the case of `Cc1cc(C)c(CNC(=O)c2cc(-c3ccc(N4CCN(C)CC4)nc3)cc3c2c(C)cn3C(C)C)c(=O)[nH]1`, the Potency in experiment [1] is 18.6 µM (active); in experiment [2], 23.5 µM (active) and 20.9 µM (active); in experiment [3], 23.5 µM (active). Besides, the Potency result in experiment [4] was “inactive”.
For `CC(C)(O)CC[C@@H](O)[C@](C)(O)[C@H]1CC[C@@]2(O)C3=CC(=O)[C@@H]4C[C@@H](O)[C@@H](O)C[C@]4(C)[C@H]3CC[C@]12C`, the Potency result in experiment [1], in experiment [2], in experiment [3], in experiment [4], in experiment [5] and in experiment [6] was “inactive” each time.
For `CC(C)Oc1ccc(-c2nn([C@@H](C)c3oc4ccc(F)cc4c(=O)c3-c3cccc(F)c3)c3ncnc(N)c23)cc1F`, the Potency is 11.8 µM (active) in experiment [1], 16.6 µM (active) in experiment [2] and 20.9 µM (active) in experiment [3]. Also, the Potency result in experiment [4] is “inactive”.
In the case of `COc1cc(C(N)=O)ccc1NC(=O)[C@@H]1N[C@@H](CC(C)(C)C)[C@@]2(C(=O)Nc3cc(Cl)ccc32)[C@H]1c1cccc(Cl)c1F`, the Potency in experiment [1] was 0.934 µM (active); in experiment [2], 0.0934 µM (active); in experiment [3], 0.148 µM (active); in experiment [4], 0.209 µM (active); in experiment [5], 0.468 µM (active); in experiment [6], 0.59 µM (active).
